Compound activity from PubChem BioAssay.
In the library only some 3.6% were active in any assay of this set; here they are far more common.
FBPA Giardia inh: qHTS Assay for Inhibitors of Fructose-1,6-bisphosphate Aldolase from Giardia Lamblia. purified Giardia FBPA. Potency, µM (doses to about 59.6 µM), usual class: inhibitors. actives 0.71% (n = 290,000). AID 2451, 2010; also: nearly all actives have a fitted effect of over 55% in size
Target sequence (A8B2U2 whole entry, looked up): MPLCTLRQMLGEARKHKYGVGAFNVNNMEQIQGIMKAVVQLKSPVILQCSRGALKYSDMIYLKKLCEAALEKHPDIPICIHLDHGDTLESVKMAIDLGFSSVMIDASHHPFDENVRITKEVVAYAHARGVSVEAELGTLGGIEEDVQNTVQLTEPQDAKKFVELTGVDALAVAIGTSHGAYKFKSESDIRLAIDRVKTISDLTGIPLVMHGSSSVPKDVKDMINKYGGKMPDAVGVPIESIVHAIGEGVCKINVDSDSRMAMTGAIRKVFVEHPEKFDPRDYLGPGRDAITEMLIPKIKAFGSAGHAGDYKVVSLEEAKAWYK
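Giardia FBPA (40 nM reagent) was preincubated 10 min at RT with compound (up to 57.5 uM final), then substrate plus GAPDH/TPI/NAD/arsenate coupling system with diaphorase/resazurin was added; resorufin fluorescence (525/598 nm) was read after 20 min.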
AmpC inh detg: qHTS Inhibitors of AmpC Beta-Lactamase (assay with detergent). P00811. AmpC hydrolysis of nitrocefin, absorbance 480 nm, 0.01% Triton. Potency, µM (doses to about 114 µM), actives largely listed as inhibitors. actives 0.041% (n = 370,000); also: nearly all actives have a fitted effect of over 25% in size
Target sequence (P00811 whole entry, looked up): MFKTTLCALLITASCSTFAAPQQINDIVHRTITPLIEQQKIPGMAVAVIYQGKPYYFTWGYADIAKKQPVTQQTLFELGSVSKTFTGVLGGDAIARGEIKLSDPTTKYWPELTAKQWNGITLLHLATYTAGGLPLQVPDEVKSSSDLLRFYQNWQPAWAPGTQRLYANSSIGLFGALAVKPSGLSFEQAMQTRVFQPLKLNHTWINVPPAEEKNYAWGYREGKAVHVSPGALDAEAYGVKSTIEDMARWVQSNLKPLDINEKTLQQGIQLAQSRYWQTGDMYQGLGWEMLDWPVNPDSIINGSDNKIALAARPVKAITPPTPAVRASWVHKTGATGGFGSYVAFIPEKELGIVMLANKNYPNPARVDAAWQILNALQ
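20 mM phosphate pH 7.0 + 0.01% (detergent screen) or 0.0001% Triton X-100; 5.3 nM AmpC reagent; cpd preinc 15 min RT; nitrocefin (800 uM stock) to start; A480 q20 s × 4 min; Activity was normalised to no-enzyme and no-compound control wells.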
AmpC no deterg: qHTS Inhibitors of AmpC Beta-Lactamase (assay without detergent). P00811. AmpC nitrocefin hydrolysis, absorbance 480 nm, 0.0001% Triton. Potency, µM (highest dose often 57.1 µM), most hits filed as inhibitors. actives 0.52% (n = 330,000); also: nearly all actives have a fitted effect of over 20% in size
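AmpC (5.3 nM in the dispensed reagent) in 20 mM phosphate pH 7.0 with 0.01% (detergent screen) or 0.0001% Triton X-100 was preincubated with compounds for 15 min at room temperature. Nitrocefin was then added from an 800 uM solution, and hydrolysis was followed at 480 nm.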
Sm TGR inh: qHTS Assay for the Inhibitors of Schistosoma Mansoni Peroxiredoxins. Schistosoma mansoni thioredoxin glutathione reductase (TGR), Q962Y6. purified TGR, DTNB reduction, TNB absorbance 405 nm. Potency, µM (top dose mostly 114 µM), hits mostly inhibitors. actives 3% (n = 360,000); also: nearly all actives have a fitted effect of over 60% in size
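Kinetic colorimetric format: TGR-catalysed, NADPH-driven DTNB reduction monitored via TNB absorbance. Enzyme dispensed at 20 nM; compound exposure 15 min at room temperature before reaction start.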
Each line names hits and unclear results; the compound was inactive in the other large screens; ! = not confirmed by another sample. Calls follow the shape of the dose curve; as a rule, active = well fitted curve in the direction sought with a large enough effect; inconclusive = small, poorly fitted or top-dose-only effect, or another doubt; inactive = no such curve, though single readings can be large; an effect the other way counts as inactive or inconclusive.

O=C1CC(c2ccc(OCCCCCOc3ccc(C4CC(=O)NC4=O)cc3)cc2)C(=O)N1 (stereo not given)	none
Cc1ccc(-c2nc3scc(CCNS(=O)(=O)c4ccc(C)c(C)c4)n3n2)cc1	none (no result: FBPA Giardia inh, AmpC no deterg)
CN(CCc1ccccn1)C1CCCN(S(=O)(=O)c2ccccc2)C1 (stereo not given)	none (no result: FBPA Giardia inh)
Cc1ccc(NC(=O)C2C(c3ccccc3)C2(Cl)Cl)c(C)c1 (stereo not given)	AmpC no deterg 28.2µM
CN(C)CCNC(=O)C1CCN(S(=O)(=O)c2ccc3ccccc3c2)CC1	none (no result: FBPA Giardia inh)
CCc1c(C)nc2ncnn2c1N1CCN(S(=O)(=O)c2ccc(OC)cc2)CC1	none
CC1Sc2ccc(S(=O)(=O)CCC(=O)N(C)Cc3ccco3)cc2NC1=O (stereo not given)	Sm TGR inh inconclusive (no result: FBPA Giardia inh)
Cc1ccc(CNC(=O)CN2C(=O)C3(SCC(=O)N3c3ccc(F)c(F)c3)c3ccccc32)cc1 (stereo not given)	none (no result: FBPA Giardia inh, AmpC no deterg)
O=C(NCc1ccco1)C1CCN(C(=O)c2ccc(Cl)cc2)CC1	none (no result: FBPA Giardia inh)
O=C(C[n+]1ccccc1)N1c2ccccc2Sc2ccccc21	Sm TGR inh 28.2µM
COc1ccc(S(=O)(=O)N(C)c2ccc(C(=O)Nc3cccnc3)cc2)cc1	AmpC inh detg inconclusive
Cc1cc(=O)oc2cc(OCC(=O)NCCCN3CCCC3=O)c(Cl)cc12	Sm TGR inh 79µM (no result: FBPA Giardia inh)
Cc1ccc(/C=C2\C(=O)NC(=S)N(c3ccc(F)cc3)C2=O)o1	FBPA Giardia inh inconclusive, Sm TGR inh 1.6µM
CCOc1ccc(N2C(=O)CC(N3CCN(C(=O)c4ccco4)CC3)C2=O)cc1 (stereo not given)	Sm TGR inh 45µM
CC(=O)C(C(c1ccccc1)c1c[nH]c2ccccc12)[N+](=O)[O-] (stereo not given)	Sm TGR inh inconclusive
CCNc1c2c3c(cccc3n(C)c1=O)C(=O)c1ccccc1-2	none
S=C(NCc1cccs1)Nc1cccc(Cl)c1	none
COc1ccccc1N1CCN(Cc2ccc(Br)cc2)CC1	Sm TGR inh 35µM
COc1ccc(OCC(=O)Nc2cccc(S(=O)(=O)N(C)c3ccccc3)c2)c([N+](=O)[O-])c1	none (no result: FBPA Giardia inh)
CCOC(=O)c1ccc(N2C(=O)c3n[nH]c(C)c3C2c2ccc(O)cc2)cc1 (stereo not given)	Sm TGR inh 35µM
COc1ccccc1NC(=O)c1c(NCc2sccc2C)sc2c1CCCCC2	Sm TGR inh 11µM (no result: FBPA Giardia inh, AmpC no deterg)
Cc1oc(-c2cccs2)nc1CS(=O)CC(=O)NCCCOC(C)C (stereo not given)	Sm TGR inh 14µM (no result: FBPA Giardia inh)
Cc1ccc(S(=O)(=O)c2ncccc2[N+](=O)[O-])cc1	Sm TGR inh 0.35µM
COc1cc(/C=C2\CC/C(=C\c3cc(OC)c(O)c(OC)c3)C2=O)cc(OC)c1O	FBPA Giardia inh 1.6µM, AmpC inh detg inconclusive, Sm TGR inh 28µM
OCCN1CCN(C(c2cccs2)c2ccc3cccnc3c2O)CC1 (stereo not given)	FBPA Giardia inh inconclusive, Sm TGR inh 0.316µM
O=C(O)c1ccccc1C(=O)NNc1ccc(F)cc1	Sm TGR inh 50.1µM
C/C(CC(=O)Nc1ccc(N(C)C)cc1)=N\NC(=O)c1ccccn1	FBPA Giardia inh inconclusive, Sm TGR inh inconclusive
O=C(Nc1ccccc1C(=O)Nc1ccc(Br)cn1)c1cccc([N+](=O)[O-])c1	none
COc1ccc(/C=C2/C(=O)NC(=S)N(C3CC3)C2=O)cc1CN1C(=O)c2ccccc2C1=O	FBPA Giardia inh inconclusive, Sm TGR inh 11.2µM
CC1CCc2nn(CC(=O)NC3CCCC(C)C3C)cc2C1 (stereo not given)	AmpC no deterg 1µM
Cc1ccc(S(=O)(=O)N2CCOC23CCN(C(=O)c2ccc(Cl)cc2Cl)CC3)cc1	Sm TGR inh 7.9µM
O=C(Cn1ccc2cc(S(=O)(=O)N3CCCCC3)ccc21)NCc1ccccc1F	AmpC no deterg 20µM (no result: FBPA Giardia inh)
COc1cccc(C(C[N+](=O)[O-])c2c(C)[nH]n(-c3ccccc3)c2=O)c1 (stereo not given)	FBPA Giardia inh 12.6µM, Sm TGR inh 35.5µM
Cc1cc(C)n(C(=O)c2c([N+](=O)[O-])c(C)nn2C)n1	none
CCC(=O)N(CCC(c1ccco1)c1ccccc1OC)Cc1cccs1 (stereo not given)	Sm TGR inh 18µM
COC(=O)c1sccc1-c1ccc(C(N)=O)o1	Sm TGR inh 50µM
Cc1nc(SCC(=O)NCc2ccco2)nc(C)c1C	Sm TGR inh 22µM
O=C(NNC(=O)c1cc2ccccc2cc1O)Nc1ccccc1F	AmpC no deterg 18µM
C=CCN1c2ccc(Br)cc2C(=O)CS1(=O)=O	AmpC no deterg 3.98µM (no result: FBPA Giardia inh)
Cc1ccc(C(=O)NC(=S)NNS(=O)(=O)c2ccccc2)cc1	Sm TGR inh 13µM
CC(Sc1nnc(-c2ccco2)o1)C(=O)NCCC1=CCCCC1 (stereo not given)	Sm TGR inh 45µM
O=C1C=CC(=O)N1CCNc1ncc(C(F)(F)F)cc1Cl	AmpC inh detg inconclusive, Sm TGR inh 0.4µM
O=[N+]([O-])c1ccc(Oc2ccc(S(=O)(=O)Nc3ccccc3)cc2)cc1	none
CCOC(=O)[C@H]1[C@H]2COc3ccc(Cl)cc3[C@@H]2N2C(=O)CN(Cc3ccco3)C(=O)[C@@]12C	Sm TGR inh 16µM (no result: FBPA Giardia inh)
O=C(O)c1cc([N+](=O)[O-])c(Sc2nc3ccccc3[nH]2)c([N+](=O)[O-])c1	AmpC inh detg inconclusive, Sm TGR inh 1.8µM
C=CCOc1cccc(C2C(C(=O)c3ccco3)=C(O)C(=O)N2Cc2ccco2)c1 (stereo not given)	Sm TGR inh 32µM
CCC1(c2ccc(F)cc2)NC(=O)N(CC(=O)NC2CCCCCC2)C1=O (stereo not given)	none (no result: FBPA Giardia inh, AmpC inh detg, Sm TGR inh)
O=C(c1cccc(S(=O)(=O)Nc2ccc(F)cc2)c1)N1CCOCC1	none (no result: FBPA Giardia inh)
CCCOc1ccc(C(O)(CCC)CCN2CCCCC2)cc1 (stereo not given)	AmpC inh detg inconclusive, Sm TGR inh 32µM
COc1cccc(NC(=O)C2CC(=O)N=C(N)S2)c1 (stereo not given)	none
COc1ccc(Cl)cc1NC(=O)C(=O)NCc1ccc(Cl)cc1	none (no result: FBPA Giardia inh, AmpC no deterg)
Cc1ccc(-c2noc(C3CCCN(S(=O)(=O)c4ccc(S(=O)(=O)N(C)C)cc4)C3)n2)o1 (stereo not given)	none
COc1ccc(OCC(=O)N(Cc2sccc2C)C2CCS(=O)(=O)C2)cc1 (stereo not given)	none (no result: FBPA Giardia inh)
CC(=O)c1ccc(OCc2cc(C(=O)N(C)Cc3ccon3)no2)cc1	none (no result: FBPA Giardia inh)
CC1(C)Cc2ccccc2C2=NNC(=O)C2=N1	FBPA Giardia inh 4.46µM (no result: Sm TGR inh)
COc1ccc(NS(=O)(=O)c2cc(NC(=O)Cn3cnc4c3c(=O)n(C)c(=O)n4C)ccc2C)cc1	none
CN1CCC(=C2c3ccccc3CC(=O)c3sccc32)CC1	Sm TGR inh 50µM!
